Experimental data from PubChem BioAssay.
A number with no mark means an inactive call. For some assays here: Entries with a potency or affinity are not part of this list. Calls of active or inactive are those of the source. Unless noted, the rule behind the calls is not given here.

How the values were obtained:
[1] = antimalarial activity against Dd2 strain (AID 2302;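 active = growth inhibition above 50% at the single 2 µM test dose, taken to imply half-maximal potency below 2 µM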;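 note: 0% = DMSO untreated growth and 100% = chloroquine plus artemisinin killed control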); conditions: P. falciparum Dd2 in RBCs, LDH growth readout, 72 h; at 2 µM; active compounds read high
[2] = human hepatoma cell viability loss – ATP luminescence, cytotoxicity control for P. falciparum antimalarial project, primary screen (AID 2303;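 active = inhibition above 50%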;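 note: 0% = DMSO wells and 100% = digitonin-killed cells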); conditions: HepG2 viability, 24-48 h, at 10 µM, active compounds read high
[3] = molecular target: L-lactate dehydrogenase (Plasmodium falciparum (isolate CDC / Honduras)) (UniProt Q27743); experiment: PfLDH activity inhibition – cell lysate, 3D7 strain, counter-screen for P. falciparum growth inhibition project (AID 2304);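 note: 0% = vehicle and 100% = reference inhibitor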; conditions: P. falciparum 3D7 crude extract, LDH APAD/NBT absorbance; at 2 µM; active compounds read high
Chain of L-lactate dehydrogenase (Plasmodium falciparum (isolate CDC / Honduras)) (Q27743 whole entry, looked up): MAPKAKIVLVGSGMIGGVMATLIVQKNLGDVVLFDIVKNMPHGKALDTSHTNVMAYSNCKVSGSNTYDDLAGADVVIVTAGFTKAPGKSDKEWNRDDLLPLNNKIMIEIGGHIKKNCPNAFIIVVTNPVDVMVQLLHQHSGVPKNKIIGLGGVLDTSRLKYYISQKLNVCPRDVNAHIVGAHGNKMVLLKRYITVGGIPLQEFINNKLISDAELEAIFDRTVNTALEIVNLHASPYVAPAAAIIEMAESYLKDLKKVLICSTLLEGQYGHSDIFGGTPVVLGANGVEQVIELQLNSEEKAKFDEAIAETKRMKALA

[4] = inhibition of 3D7 malaria parasite growth – strain 3D7 (AID 2306);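 note: 0% = DMSO wells and 100% = chloroquine plus artemisinin control wells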; conditions: P. falciparum 3D7 erythrocytic growth, LDH absorbance, 72 h; at 2 µM; active compounds read high
[5] = molecular target: Calcium-dependent protein kinase 1 (Plasmodium falciparum (isolate 3D7)) (UniProt P62344); experiment: PfCDPK1 kinase inhibitors, biochemical, TCAMS library (AID 1159585; cut-off not given, nearly all actives have IC50 up to about 0.98 µM;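 note: inhibitors leave more ATP so luminescence rises with inhibition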); conditions: recombinant PfCDPK1, Kinase-Glo ATP depletion luminescence
Chain of Calcium-dependent protein kinase 1 (Plasmodium falciparum (isolate 3D7)) (P62344 whole entry, looked up): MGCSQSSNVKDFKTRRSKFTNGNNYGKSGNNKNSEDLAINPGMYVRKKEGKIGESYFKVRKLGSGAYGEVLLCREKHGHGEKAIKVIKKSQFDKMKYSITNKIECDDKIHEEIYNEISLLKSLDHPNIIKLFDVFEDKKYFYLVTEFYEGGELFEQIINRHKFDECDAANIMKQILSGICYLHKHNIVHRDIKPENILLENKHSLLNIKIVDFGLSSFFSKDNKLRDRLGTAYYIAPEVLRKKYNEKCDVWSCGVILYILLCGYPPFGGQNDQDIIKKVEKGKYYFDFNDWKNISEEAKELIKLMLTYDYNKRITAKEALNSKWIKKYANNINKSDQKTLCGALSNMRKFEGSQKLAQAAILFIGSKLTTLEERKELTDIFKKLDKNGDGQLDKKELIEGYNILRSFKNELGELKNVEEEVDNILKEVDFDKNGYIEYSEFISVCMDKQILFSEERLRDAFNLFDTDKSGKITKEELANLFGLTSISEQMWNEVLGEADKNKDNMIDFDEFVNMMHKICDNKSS

[6] = molecular target: Plasmodium falciparum protein kinase 6 (PK6, PF3D7_1337100) (UniProt Q8IDW1); experiment: PfPK6 kinase inhibitors, biochemical, TCAMS library (AID 1159586); conditions: recombinant PfPK6, Kinase-Glo ATP depletion luminescence
Chain of Plasmodium falciparum protein kinase 6 (PK6, PF3D7_1337100) (Q8IDW1 1-305): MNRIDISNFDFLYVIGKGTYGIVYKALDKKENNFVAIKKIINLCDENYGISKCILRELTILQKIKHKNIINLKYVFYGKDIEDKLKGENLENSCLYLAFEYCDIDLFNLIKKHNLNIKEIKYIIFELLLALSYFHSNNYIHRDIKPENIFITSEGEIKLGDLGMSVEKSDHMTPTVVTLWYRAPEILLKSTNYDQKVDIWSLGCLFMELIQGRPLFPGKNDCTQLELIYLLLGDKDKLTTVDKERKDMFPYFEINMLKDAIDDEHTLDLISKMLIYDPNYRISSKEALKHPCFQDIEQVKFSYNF

[7] = molecular target: Protein kinase 7 (PK7), Plasmodium falciparum 3D7 (PF3D7_0213400) (UniProt Q7YTF7); experiment: inhibition of Plasmodium PK7 catalytic activity – biochemical, TCAMS antimalarial set, Kinase-Glo luminescence (AID 1159587); conditions: recombinant PfPK7, Kinase-Glo ATP depletion luminescence
Chain of Protein kinase 7 (PK7), Plasmodium falciparum 3D7 (PF3D7_0213400) (Q7YTF7 1-343): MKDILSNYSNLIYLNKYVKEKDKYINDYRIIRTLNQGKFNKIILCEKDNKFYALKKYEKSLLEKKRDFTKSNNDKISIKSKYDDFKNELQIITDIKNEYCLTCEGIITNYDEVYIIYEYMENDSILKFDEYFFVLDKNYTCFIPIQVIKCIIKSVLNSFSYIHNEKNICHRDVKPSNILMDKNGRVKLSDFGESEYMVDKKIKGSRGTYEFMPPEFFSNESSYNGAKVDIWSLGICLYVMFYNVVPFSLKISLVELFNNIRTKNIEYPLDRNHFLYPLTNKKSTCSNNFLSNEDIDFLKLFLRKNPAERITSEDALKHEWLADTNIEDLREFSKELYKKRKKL

[8] = molecular target: Calcium-dependent protein kinase 4 (Plasmodium falciparum (isolate 3D7)) (UniProt Q8IBS5); experiment: PfCDPK4 kinase inhibitors, biochemical, TCAMS library (AID 1159588; cut-off not given, nearly all actives have IC50 up to about 0.91 µM); conditions: recombinant PfCDPK4, Kinase-Glo ATP depletion luminescence
Chain of Calcium-dependent protein kinase 4 (Plasmodium falciparum (isolate 3D7)) (Q8IBS5 whole entry, looked up): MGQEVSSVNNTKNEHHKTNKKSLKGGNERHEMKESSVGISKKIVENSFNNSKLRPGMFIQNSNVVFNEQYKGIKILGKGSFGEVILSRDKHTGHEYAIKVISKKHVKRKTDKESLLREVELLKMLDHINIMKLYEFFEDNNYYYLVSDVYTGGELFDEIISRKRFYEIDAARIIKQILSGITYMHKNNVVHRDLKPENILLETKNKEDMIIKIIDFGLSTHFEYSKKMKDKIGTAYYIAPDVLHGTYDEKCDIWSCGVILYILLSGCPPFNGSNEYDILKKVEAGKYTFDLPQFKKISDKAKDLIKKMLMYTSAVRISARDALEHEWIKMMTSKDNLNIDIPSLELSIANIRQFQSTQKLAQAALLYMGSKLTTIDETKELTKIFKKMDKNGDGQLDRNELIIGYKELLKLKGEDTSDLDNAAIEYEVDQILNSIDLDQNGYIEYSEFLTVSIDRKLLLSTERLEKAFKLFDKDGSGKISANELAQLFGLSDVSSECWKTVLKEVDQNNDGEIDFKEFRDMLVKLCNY

SMILES | growth inhibition [1] | inhibition [2] | inhibition [3] [%] | growth inhibition [4] | outcome [5] | outcome [6] | outcome [7] | outcome [8]
COc1ccc(CCNC(=O)c2cnc3c(c2)nc(-c2cnc(-c4ccccc4)[nH]2)n3CCc2cnc[nH]2)cc1 | 70% (active) | 16% | 1 | 96% (active) | inactive | inactive | inactive | inactive
CCOc1c(OC)ccc2c1CCN(CCN1CCC(NC(=O)c3ccc(-c4cccc(C(F)(F)F)c4C(F)(F)F)cc3)CC1)C2 | 57% (active) | 30% | -7 | 102% (active) | inactive | inactive | inactive | inactive
CCCCNCc1ccc(OCc2cccc(COc3ccc(CNCCCC)cc3)c2)cc1 | 35% | 98% (active) | 5 | 100% (active) | inactive | inactive | inactive | inactive
COc1cccc2c1CCN(CCN1CCC(CNC(=O)c3ccc(-c4ccc(C#N)cc4)cc3)CC1)C2 | 98% (active) | 57% (active) | 6 | 99% (active) | inactive | inactive | inactive | inactive
Cc1ccc(Nc2nccc(NCC(O)c3ccc(C(F)(F)F)cc3)n2)cc1 (stereo not given) | 100% (active) | 53% (active) | -7 | 100% (active) | inactive | inactive | inactive | inactive
OCC(c1ccccc1)n1c(COc2ccc(Cl)cc2)nc2c(OCCCN3CCCCC3)cccc21 (stereo not given) | 68% (active) | 6% | -7 | 90% (active) | inactive | inactive | inactive | inactive
O=C(c1cccc(-c2ccc(-c3nc4ccc(F)cc4[nH]3)s2)c1)N1CCCCC1CN1CCC(O)C1 (stereo not given) | 85% (active) | 23% | 2 | 101% (active) | inactive | inactive | inactive | inactive
CCCCN(CCCC)C(=O)CC(O)c1cc2c(Cl)cc(Cl)cc2c2cc(C(F)(F)F)ccc12 (stereo not given) | 68% (active) | -12% | -2 | 92% (active) | inactive | inactive | inactive | inactive
Cc1ccc(F)cc1S(=O)(=O)Nc1cccc(CCN2CCC(N3CCCCC3)CC2)c1 | 9% | 15% | 5 | 96% (active) | inactive | inactive | inactive | inactive
CCCN1CCC(c2c[nH]c3ccc(NC(=O)Nc4cccc(Cl)c4Cl)cc23)CC1 | 17% | 30% | 2 | 100% (active) | inactive | inactive | inactive | inactive
CCCCCCC(N)c1ccc(OCCCOc2ccc(C(N)CCCCCC)cc2)cc1 (stereo not given) | 70% (active) | 100% (active) | 1 | 88% (active) | inactive | inactive | inactive | inactive
O=S(=O)(NCCN1CCCC1)c1ccc(-c2ccccc2CNC2Cc3ccccc3C2)cc1 | 67% (active) | 19% | -9 | 95% (active) | inactive | inactive | inactive | inactive
CC(C)COc1ccc(Cl)cc1Cc1nc(-c2nc3ccc(CN4CCCCC4)cc3[nH]2)co1 | 70% (active) | 49% | -4 | 101% (active) | inactive | inactive | inactive | inactive
Cc1cc(C2NC(=O)c3ccccc3N2)c(C)n1-c1ccc2c(c1)OCO2 (stereo not given) | 85% (active) | 13% | -1 | 86% (active) | inactive | inactive | inactive | inactive
Cn1cc(C2CCN(CCCCNC(=O)c3ccc(-c4ccc(C(F)(F)F)cc4)c(CO)c3)CC2)c2ccccc21 | 16% | 67% (active) | -1 | 88% (active) | inactive | inactive | inactive | inactive
Nc1ccc(-c2nc3ccc(Cc4ccc5nc(-c6ccc(N)cc6)[nH]c5c4)cc3[nH]2)cc1 | 96% (active) | 47% | 2 | 100% (active) | inactive | inactive | inactive | inactive
N=c1c2c(n(Cc3ccccc3)c3c1CCC3)CCCC2 | 39% | 4% | -4 | 86% (active) | inactive | inactive | inactive | inactive
O=C1OC2(CN1CC1CCN(Cc3ccc(-n4ccnc4)cc3)C1)c1ccccc1-c1ccccc12 (stereo not given) | -5% | 25% | -2 | 96% (active) | inactive | inactive | inactive | inactive
Cc1ccc(S(=O)(=O)N2CCN(C(=O)c3cc(-c4ccccc4)n[nH]3)CC2)cc1 | 88% (active) | -8% | -7 | 91% (active) | inactive | inactive | inactive | inactive
COc1ccc(-c2cccc(NC(=O)c3ccc(C#N)cc3)c2)cc1CN1CCN(C)CC1 | 2% | 24% | -3 | 93% (active) | inactive | inactive | inactive | inactive

SMILES | growth inhibition [1] | inhibition [2] | inhibition [3] [%] | growth inhibition [4] | outcome [5] | outcome [6] | outcome [7] | outcome [8]
CCc1ccc(CN2CCC(NC(=O)c3ccc(-c4ccccc4F)s3)CC2)cc1 | 12% | 35% | 2 | 80% (active) | inactive | inactive | inactive | inactive
COc1ccccc1CCNc1ncnc2c1[nH]c1ccc(F)cc12 | 68% (active) | 49% | 0 | 95% (active) | inactive | inactive | inactive | inactive
COc1ccc(CCNCc2cc3c(C(C)(C)C)nn(-c4ccc(Cl)cc4)c3[nH]c2=O)cc1OC | 99% (active) | 13% | 5 | 100% (active) | inactive | inactive | inactive | inactive
CCCNC(=O)C1Cc2c([nH]c3ccc(Br)cc23)C2(CCN(CCc3ccccc3)CC2)N1 (stereo not given) | 49% | 16% | -8 | 99% (active) | inactive | inactive | inactive | inactive
CC(=O)Nc1nc(C(=O)Nc2cccc(-c3cccc(-c4nc5c(C)cccc5[nH]4)c3)c2)cs1 | 94% (active) | 28% | -2 | 101% (active) | inactive | inactive | inactive | inactive
CCCc1ccc(N2C(N)=NC(N)=NC2(C)C)cc1 | -2% | 59% (active) | 6 | 94% (active) | inactive | inactive | inactive | inactive
c1cc(CN2CCN(CCN3CCOCC3)CC2)cc(-c2csc(-c3nc4ccccc4[nH]3)c2)c1 | 99% (active) | 27% | -8 | 100% (active) | inactive | inactive | inactive | inactive
Cc1cc(N[C@@H](CC(C)C)C(=O)Nc2ccccc2)nc(Nc2ccccc2)n1 | 93% (active) | -2% | -1 | 99% (active) | inactive | inactive | inactive | inactive
N#Cc1ccc2nc(-c3cc(-c4cccc(F)c4)cnc3N)[nH]c2c1 | 93% (active) | 46% | 5 | 100% (active) | inactive | inactive | inactive | inactive
c1ncc(CCNc2nc(Nc3ccc4c(c3)OCO4)nc(NC3CCCC3)n2)[nH]1 | -3% | -1% | -2 | 80% (active) | inactive | inactive | inactive | inactive
Oc1ccc(Cc2ccccc2)cc1CNC1CCCCC1 | 98% (active) | 30% | -1 | 96% (active) | inactive | inactive | inactive | inactive
COc1ccc(S(=O)(=O)N2CCC3(CC2)OCC(=O)NC3c2ccc(Cl)c(Cl)c2)cc1 (stereo not given) | 44% | -4% | -2 | 91% (active) | inactive | inactive | inactive | inactive
O=[N+]([O-])c1cccc(-c2ccc(C=NNc3cc(N4CCCC4)nc(N4CCCC4)n3)o2)c1 | 67% (active) | -6% | 0 | 100% (active) | inactive | inactive | inactive | inactive
Cn1cc(CCNc2ccnc(N3CCC(c4ncc[nH]4)CC3)n2)c2ccccc21 | 5% | 12% | 3 | 92% (active) | inactive | inactive | inactive | inactive
COc1cc2cc(Cc3cnc(N)nc3N)ccc2c(OC)c1OC | 2% | 1% | 7 | 97% (active) | inactive | inactive | inactive | inactive
Cc1ccc(C)c(NC(=O)CC2C(=O)N(c3ccccc3)C(=S)N2Cc2ccco2)c1 (stereo not given) | 99% (active) | 9% | -1 | 101% (active) | inactive | inactive | inactive | inactive
CN1CCN(c2ccc(-c3cc(-c4cc(F)c(F)c(F)c4)cnc3N)cc2)CC1 | 12% | 58% (active) | -4 | 88% (active) | inactive | inactive | inactive | inactive
O=C(NCCSCc1c(F)cccc1Cl)c1cnc2c(c1)nc(-c1cnc(-c3ccccc3)[nH]1)n2CCc1cnc[nH]1 | 45% | 10% | 0 | 93% (active) | inactive | inactive | inactive | inactive
Cc1ccc(O)cc1Nc1ccnc2cc(-c3ccc(CN4CCCCC4)o3)ccc12 | 99% (active) | 16% | 0 | 100% (active) | inactive | inactive | inactive | inactive
COc1c(C2CCN(CCN3CCC(NC(=O)c4ccc(-c5ccc(C(F)(F)F)cc5)cc4)CC3)CC2)ccc2c1CCCC2 | 35% | 42% | 0 | 82% (active) | inactive | inactive | inactive | inactive
